Measurements: ChEMBL document CHEMBL1961873, “Compounds: GSK PKIS; Assays: Nanosyn kinase panel” (2012)

The molecules below were run against Tyrosine-protein kinase Blk (Homo sapiens) (UniProt P51451). Conditions: at 1 µM.
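Further: mean percent inhibition of BLK kinase activity, from GSK PKIS kinase inhibitor set profiling.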

Chain of Tyrosine-protein kinase Blk (Homo sapiens) (P51451 2-505 limits assumed): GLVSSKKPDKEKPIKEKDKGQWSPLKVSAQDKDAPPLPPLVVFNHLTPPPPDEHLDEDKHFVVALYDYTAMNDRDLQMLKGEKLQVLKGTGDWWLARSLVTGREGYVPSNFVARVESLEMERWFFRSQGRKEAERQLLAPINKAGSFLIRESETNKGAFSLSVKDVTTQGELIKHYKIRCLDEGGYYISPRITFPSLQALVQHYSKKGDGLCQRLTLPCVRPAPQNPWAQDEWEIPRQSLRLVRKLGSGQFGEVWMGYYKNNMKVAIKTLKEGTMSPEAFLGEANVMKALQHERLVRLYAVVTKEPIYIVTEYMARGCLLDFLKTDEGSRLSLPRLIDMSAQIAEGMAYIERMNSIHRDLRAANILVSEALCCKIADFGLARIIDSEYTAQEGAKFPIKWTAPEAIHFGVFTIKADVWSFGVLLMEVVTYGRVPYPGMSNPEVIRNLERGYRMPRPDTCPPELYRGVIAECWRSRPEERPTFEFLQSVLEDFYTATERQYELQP

Row | Structure (SMILES) | inhibition
1 | Nc1ccc(C#Cc2cncnc2Nc2ccc(OCc3cccc(F)c3)c(Cl)c2)cc1 | 3.41%
2 | O=S(=O)(CCOCc1ccc(-c2ccc3ncnc(Nc4ccc(OCc5cccc(F)c5)c(Cl)c4)c3c2)o1)c1ccccc1 | 1.68%
3 | Nc1nccc(C#Cc2cncnc2Nc2ccc(OCc3cccc(F)c3)c(Cl)c2)n1 | 5.98%
4 | ON=C1CCc2cc(-c3nc(C4CCNCC4)[nH]c3-c3ccncc3)ccc21 | 2.67%
5 | Cc1cc(O)cc(C)c1/C=C/c1cncc(C(=O)N(C)C)c1 | 3.78%
6 | CCn1c(-c2nonc2N)nc2c(C#CC(C)(C)O)nc(OCCNC)cc21 | 3.35%
7 | Cc1cc(-c2ccccn2)cc(C)c1/C=C/c1cncc(-c2nn[nH]n2)c1 | 33.4%
8 | NS(=O)(=O)c1ccc(-c2cc3ccncc3cc2OCc2ccccc2)cc1 | 3.91%
9 | CS(=O)(=O)Nc1cccc(-c2ccc3c(NC(=O)C4CC4)n[nH]c3c2)c1 | 4.51%
10 | O=C(Nc1ccc(Oc2ccc3[nH]c(NC(=O)c4ccco4)nc3c2)cc1)Nc1cc(C(F)(F)F)ccc1F | 1.7%
11 | COc1ccc2ncnc(Nc3ccc(OCc4ccccc4)cc3)c2c1 | 6.3%
12 | COC(=O)c1cncc(/C=C/c2c(C)cc(O)cc2C)c1 | 13.6%
13 | Cc1ccc(C(=O)NC2CC2)cc1-c1ccc2[nH]ncc2c1 | -1.6%
14 | COc1cc2ncnc(Nc3ccc4c(cnn4Cc4ccccc4)c3)c2cc1OC | 60.8%
15 | Cc1ccc2c(c1)/C(=N/Nc1ccc(S(N)(=O)=O)cc1)C(=O)N2 | 11.2%
16 | CN(C)CCCn1c(-c2nonc2N)nc2cnccc21 | 3.44%
17 | CCCN1CCCC(c2ccc(Nc3nc(Nc4cc(F)ccc4C(N)=O)c4cc[nH]c4n3)c(OC)c2)C1 (stereo not drawn) | 6.81%

Row | Structure (SMILES) | inhibition
18 | Cc1ccc(NC(=O)CC2CC2)cc1-c1ccc(C(=O)NCC2CC2)cc1 | 2.73%
19 | Cc1ccc(Nc2ccnc(Nc3cccc(C(N)=O)c3)n2)cc1O | 71.2%
20 | CN(c1ccc(NC(=O)Nc2ccc(OC(F)(F)F)cc2)cc1)c1ccnc(Nc2cccc(S(N)(=O)=O)c2)n1 | 86.3%
21 | CS(=O)(=O)CCNCc1nc(-c2ccc3ncnc(Nc4ccc(OCc5cccc(C(F)(F)F)c5)cc4)c3c2)cs1 | 4.48%
22 | Cc1nc(-c2ccccc2)n2nc(NCCCN3CCOCC3)ncc12 | 4.14%
23 | CN(C)C(=O)O[C@H]1CN[C@H](C#Cc2cc3ncnc(Nc4ccc(OCc5cccc(F)c5)c(Cl)c4)c3s2)C1 | 4.23%
24 | NC(=O)c1sc(-n2cnc3ccccc32)cc1OCc1ccccc1Br | 3.7%
25 | COc1cc(/C=N/Nc2ncnc3c2cnn3C(C)C)ccc1O | 45%
26 | Cc1ccc2c(-c3ccnc(Nc4cccc(C(F)(F)F)c4)n3)c(-c3ccccc3)nn2n1 | 68.1%
27 | CC(C)c1ccc2c(c1)NC(=O)/C2=N/Nc1ccc(S(N)(=O)=O)cc1 | 14%
28 | NS(=O)(=O)c1ccc(NC=C2C(=O)Nc3ccc4ncsc4c32)cc1 | 58.3%
29 | CN(C)c1cc2c(Nc3ccc4c(cnn4Cc4ccccc4)c3)ncnc2cn1 | 22.6%
30 | Oc1cccc(-c2nc(-c3ccccc3)[nH]c2-c2ccncc2)c1 | 8.82%
31 | CCn1c(-c2nonc2N)nc2ccc(F)cc21 | 4.5%
32 | CN1CCN(C(=O)c2ccc(NC(=O)Nc3ccc(N(C)c4ccnc(Nc5ccc(CS(C)(=O)=O)cc5)n4)cc3)cc2)CC1 | 24.4%
33 | Nc1nccc(-c2c(-c3ccc(F)cc3)nn3cc(C(F)(F)F)ccc23)n1 | 1.08%
